Among the data in PubChem BioAssay AID588676 (Johns Hopkins Ion Channel Center, 2011) are B-score values, retold here.

Out of some 310,000 compounds screened, about 3,900 (1.3%) were called active.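 The calls were made as follows: active = calcium-response B-score plate-corrected more than 3 library SD below zero, starting fluorescence within 5 deviations, no agonist response on first addition; inactive = the rest.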 Only a selection was taken, and actives are over-represented in it overall.

The target of the experiment is Mas-related G-protein coupled receptor member X1 (Homo sapiens) (UniProt Q96LB2). As to the kind of experiment: antagonists of human MrgX1 receptor, primary screen, HEK293 cells, Fluo-4 calcium flux (AID 588676).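 As to B-score: peak minus trough fluorescence over baseline after final BAM8-22 challenge near maximal dose.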 The note with it: Fluo-4, BAM8-22 antagonism, at 10 µM; stronger effect = lower value. A general note: Calcium assays in cells follow changes in intracellular calcium, usually with a dye or a luminescent sensor.
Mas-related G-protein coupled receptor member X1 (Homo sapiens), sequence (Q96LB2 whole entry, looked up): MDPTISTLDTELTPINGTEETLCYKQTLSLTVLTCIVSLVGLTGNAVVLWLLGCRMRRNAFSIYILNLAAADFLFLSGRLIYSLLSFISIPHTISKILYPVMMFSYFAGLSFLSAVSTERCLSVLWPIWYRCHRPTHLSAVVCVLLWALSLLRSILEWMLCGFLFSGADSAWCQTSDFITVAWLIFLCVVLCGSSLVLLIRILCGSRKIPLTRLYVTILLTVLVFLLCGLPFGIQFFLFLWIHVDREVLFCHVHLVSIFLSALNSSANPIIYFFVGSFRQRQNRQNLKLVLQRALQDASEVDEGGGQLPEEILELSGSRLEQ
For `CC(NCc1cccs1)C(=O)Nc1cc(Cl)cc(Cl)c1` (stereo unspecified), the B-score entry is “inactive”.
`COc1ccc(S(=O)(=O)n2nc(C)c(S(=O)(=O)N3CCOCC3)c2C)cc1`: the B-score entry is “inactive”.
For `CCc1ccc2c(c1)C1(NN=C(c3ccccc3)S1)C(=O)N2` (stereo unspecified), the B-score result is “inactive”.
For `COc1cc(C(C)=O)ccc1OC(=O)CN1C(=O)c2ccccc2C1=O`, the B-score result is “inactive”.
Take `CCCCN(C)CCC(=O)Nc1ccc(Cl)cc1`: the B-score result was “inactive”.
As for `CC(C)Oc1ccc(C(CC(=O)N2CCOCC2)C(C)C)cc1` (stereo unspecified), the B-score result was “inactive”.
As for `Cc1ccc(C)n1NC(=O)c1ccc([N+](=O)[O-])cc1`, the B-score result is “inactive”.
To `Cc1c(CN2CCCCC2)c(O)n(CCO)c(=O)c1C#N` belongs “inactive”.
Next, `CCCCCCCCCCCCN1C(=O)CSC1c1cccnc1` (stereo unspecified): “inactive”; `N#Cc1ccc(OCc2nnc(-c3ccc([N+](=O)[O-])cc3)o2)cc1`: -5.3 (active).
Next, `CCCCCC1CCC(c2nnc(SCC(C)=O)o2)CC1` (stereo unspecified): “inactive”; `CSc1ccc(NC(=O)/C=C/C(=O)O)cc1`: “inactive”.
As for `Cc1c(S(=O)(=O)NC(C)c2ccccc2)c(=O)n(C)c(=O)n1C` (stereo unspecified), the B-score result is “inactive”.
Consider `Cc1cccc(NC(=O)Cc2ccc(Br)cc2)n1`, for which the B-score entry was “inactive”.
Next, `CCS(=O)(=O)c1ccc2oc(SCC(=O)N3c4ccccc4CC3C)nc2c1` (stereo unspecified): “inactive”; `COC(=O)c1ccc(NC(=O)CSc2nc(N)c(NC(=O)c3ccc(Br)o3)c(=O)[nH]2)cc1`: “inactive”.
Next, `O=C(C1CC(=O)N(c2ccc(F)cc2)C1)N1CCN(c2ccccc2)CC1` (stereo unspecified): “inactive”.
Next, `COc1ccc(/C(O)=C2\C(=O)C(=O)N(Cc3ccco3)C2c2ccc(OC)cc2OC)cc1` (stereo unspecified): “inactive”.
Consider `COC(=O)c1sccc1NS(=O)(=O)c1ccc(F)cc1F`, for which the B-score is -4.66 (active).
To `Cc1c(CC(=O)NCC(=O)NCC(=O)O)c(=O)oc2cc3oc4c(c3cc12)CCCC4` belongs “inactive”; to `CCc1ccc2[nH]c(=O)c(Cc3ccccc3)c(O)c2c1`, “inactive”; to `Cc1cc(F)ccc1S(=O)(=O)Nc1ncnc2scc(-c3ccc(F)cc3)c12`, “inactive”.
Next, `COc1ccccc1NC(=O)CCC(=O)OC(C)C(=O)c1ccccc1` (stereo unspecified): “inactive”; `COc1cccc(CCNC(=O)COc2cccc3c2OC(C)(C)C3)c1`: -5.36 (active).
For `CCOc1ccccc1NC(=O)COc1ccc(S(=O)(=O)N2CCCC2)cc1`, the B-score entry is “inactive”.
To `CCOc1ccc(NC(=O)c2ccc(NC(=O)COC(=O)c3ccc(NC(=O)CC#N)cc3)cc2)cc1` belongs “inactive”; to `CN(C)CCn1c(=S)[nH]c2ccc(Cl)cc2c1=O`, -7.49 (active).
To `CCN1C(=O)[C@H]2[C@@H](c3ccc(SC4CCCCC4)c(OC)c3)N[C@@](Cc3ccccc3)(C(=O)OC)[C@H]2C1=O` belongs “inactive”.
As to `Cc1cccc(OCC(O)Cn2c(N3CCCCC3)nc3c2c(=O)[nH]c(=O)n3C)c1` (stereo unspecified), the B-score result was “inactive”.
Next, `CCOC(=O)c1ccc(NC(=O)c2nc[nH]c2C(=O)N[C@@H](CCCCNC(=O)OC(C)(C)C)C(=O)OC(C)(C)C)cc1`: “inactive”; `COc1cccc(N(Cc2nnc3n2CCCCC3)C(=O)Nc2ccccc2F)c1`: “inactive”.
`O=C(NCCc1csc(-c2ccccc2)n1)c1ccccc1F`: the B-score entry was “inactive”.
Regarding `CC1CCN(Cc2nc(-c3ccc(Cl)cc3)no2)CC1`, the B-score result was “inactive”.
To `COc1cc(SC#N)ccc1N=Cc1c(C)[nH]n(-c2ccc(C)cc2)c1=O` belongs “inactive”; to `CCOC1CCCCC1NS(=O)(=O)c1ccc(Cl)cc1` (stereo unspecified), -6.36 (active).
To `COc1ccccc1OCc1nnc(SCC(N)=O)n1-c1ccccc1` belongs “inactive”.
To `COc1ccc(C(=O)N(Cc2ccc(N(C)C)cc2)C2CCS(=O)(=O)C2)cc1` (stereo unspecified) belongs “inactive”; to `O=C(CSc1nnc2n1CCCN2)c1ccccc1`, “inactive”; to `C[C@@H](NC(=O)[C@@H]1Cc2ccccc2CN1)C(=O)NC1CCCC1`, “inactive”.
Turning to `C/C(=N\NC(=O)Cc1ccc(F)cc1)c1ccc(F)cc1`, the B-score is -8.25 (active).
Next, `O=C(c1cc(-c2ccc(Cl)s2)nc2ccccc12)N1CCOCC1`: “inactive”; `CCOC(=O)c1c(S(=O)(=O)Nc2cccc(Cl)c2)c(C)n(C)c1C`: “inactive”.
For `COc1ccc(C(=O)N2CCC(C(=O)Nc3cccc(C)c3)CC2)cc1OC`, the B-score result is “inactive”.
Turning to `O=c1cc(CSc2ccccn2)nc(N2CCN(c3ccccc3)CC2)[nH]1`, the B-score is -4.82 (active).
To `CC(=O)N(C)c1ccc(NC(=O)Nc2cccc3ccccc23)cc1` belongs “inactive”; to `CCS(=O)(=O)N1Cc2ccccc2CC1C(=O)Nc1nc2ccc(F)cc2s1` (stereo unspecified), “inactive”.
Next, `CCCCn1c(N)c(N(CC(C)C)C(=O)c2ccc(-n3c(C)ccc3C)cc2)c(=O)[nH]c1=O`: “inactive”; `O=C(CSc1nc2nccnc2c(=O)n1Cc1cccs1)Nc1ccccc1F`: “inactive”; `CCOc1ccc(C(=O)Nc2ccncc2)cc1`: “inactive”.
For the compound `C=C(C)C1CC=C(C)/C(=N\NC(=O)CNc2ccccc2OC)C1` (stereo unspecified), the B-score is -6.1 (active).
On to `CCn1c(SCC(=O)Nc2cc(C)ccc2C)nnc1-c1cnccn1`, for which the B-score entry is “inactive”.
To `O=C(CSc1nnc(Cc2ccccc2)n1-c1ccccc1)N1CCOCC1` belongs “inactive”.
As for `CN(Cc1ccccc1)C(=O)C(=O)c1cn(CC(=O)N2CCCC2)c2ccccc12`, the B-score result is “inactive”.
To `CC1(C)Cc2c(C#N)c(SCc3nc4ccccc4[nH]3)nc(N3CCOCC3)c2CO1` belongs “inactive”; to `CCCCC(=O)Nc1ccc2c(c1)C(=O)NC2=O`, -4.77 (active); to `CC(C)(C)NC(=O)NC(=O)COC(=O)C1(C)CC1(Cl)Cl` (stereo unspecified), “inactive”.
For the compound `CN1CCCN(S(=O)(=O)c2ccc3c(c2)OCCO3)CC1`, the B-score result was “inactive”.
Take `COc1ccc(-n2c(SCC(=O)NCc3cccs3)nnc2-c2ccoc2C)cc1`: the B-score entry was “inactive”.
Next, `CCOC(=O)c1c(C)[nH]c(=S)c(C#N)c1-c1ccccc1`: -6.66 (active).
To `CC(=O)c1cccc(NC(=S)N2CCCC2)c1` belongs “inactive”; to `Cc1cccc(NC(=O)Cn2c(=O)n(Cc3ccccc3)c(=O)c3c(C)c(C)sc32)c1`, “inactive”; to `Clc1ccc(CN2CCN(/N=C/c3cccnc3)CC2)cc1`, “inactive”.
Next, `CC(=O)Nc1ccc(OC(=O)COc2ccc(Br)cc2)cc1`: -4.53 (active); `COc1ccc(C(=O)NCCn2nc(C)cc2C)cc1OC1CCN(C(C)=O)CC1`: “inactive”.
With `CN(CCc1ccccn1)C(=O)CCC1CCCN(Cc2ccccc2OC(F)F)C1` (stereo unspecified), the B-score entry was “inactive”.
Next, `O=C(O)CSC(NC(=O)c1cccnc1)(C(F)(F)F)C(F)(F)F`: -5.59 (active); `COc1ccc(NC(=O)c2ccco2)cc1NC(=O)c1ccc(C#N)cc1F`: “inactive”.
In the case of `COc1cccc(CNC(=O)C2CC(=O)N(C3CCCCCCC3)C2)c1` (stereo unspecified), the B-score entry was “inactive”.
Next, `O=C(COc1coc(CN2CCN(c3ccccc3)CC2)cc1=O)Nc1ccccc1F`: “inactive”; `Fc1ccc(-c2ccc(CNCc3ccccn3)o2)cc1Cl`: “inactive”.
Next, `C=CCn1nc(-c2ccccc2)c2c(C)onc2c1=O`: -6.96 (active).
To `O=C(Nc1ncccc1O)c1ccc(S(=O)(=O)N2CCCCCC2)cc1` belongs “inactive”.
As to `CCN1CCN(CCNC(=O)c2ccc(/C=C3/Sc4ccccc4N(Cc4cccc(C)c4)C3=O)cc2)CC1`, the B-score was -7.53 (active).
Next, `COc1cc(CC(=O)N2CCC(n3nccc3NC(=O)C3CC3)CC2)cc(OC)c1OC`: “inactive”; `O=C(C[C@H]1C(=O)N(c2ccc(F)c(F)c2)C[C@@H]1Cc1ccccc1)Nc1ccccc1`: “inactive”.
Next, `Cc1ccn2c(=O)nc(SCC(=O)NCc3ccc(F)cc3)nc2c1`: “inactive”; `CCOC(=O)N1CCN(S(=O)(=O)c2ccc(OC)cc2)CC1`: “inactive”.
As to `COCCNC(=O)Nc1ccc2nc(-c3ccco3)c(-c3ccco3)nc2c1`, the B-score is -6.82 (active).
For `C#CCOCCOCCOCCNc1nc(N2CCN(C(=O)C(Cc3ccc(O)cc3)n3cc(C(N)CC(C)C)nn3)CC2)nc(N2CCN(C(=O)C(Cc3ccc(O)cc3)n3cc(C(N)C(C)CC)nn3)CC2)n1` (stereo unspecified), the B-score entry was “inactive”.
With `O=C(Nc1nc2ccccc2s1)c1ccc2c(c1)OCO2`, the B-score entry is “inactive”.
To `COc1cc([N+](=O)[O-])ccc1NC(=S)N1CCN(c2ccccn2)CC1` belongs -5.85 (active); to `COc1c(Br)cc2c(C)c(C(=O)N3CCOCC3)oc2c1Br`, “inactive”.
Next, `COc1ccccc1C(=O)NNC(=O)CCN1C(=O)/C(=C\c2ccccc2)SC1=S`: “inactive”.
Next, `CCOc1cc(/C=C2/N=C(c3ccc(C(C)(C)C)cc3)OC2=O)cc(Cl)c1OS(C)(=O)=O`: “inactive”; `CCCCN(C1CCS(=O)(=O)C1)S(=O)(=O)c1ccc(C(C)C)cc1` (stereo unspecified): “inactive”; `Cc1ccc(S(=O)(=O)N2CCN(C(=O)COC(=O)c3c(C)cc(C)cc3C)CC2)c(C)c1`: “inactive”.
Turning to `Cc1nn(-c2ccccc2)c(C)c1NC(=O)COc1ccc(Cl)cc1Cl`, the B-score was -5.44 (active).
For `O=C(NCCc1ccc(Cl)cc1)C1CC(=O)N(C2CCCCC2)C1` (stereo unspecified), the B-score entry was “inactive”.
`O=C(Nc1ccccc1Cl)N1CCN(c2ccc3nncn3n2)CC1`: the B-score is -4.64 (active).
Next, `CCOc1ccccc1C1CC(c2ccccc2)Nc2nc(N)nn21` (stereo unspecified): “inactive”; `O=C(c1cccs1)C1C(c2ccc(Br)cc2)NC(=S)NC1(O)C(F)(F)F` (stereo unspecified): -6.04 (active); `Nc1cc(OC(=O)c2ccccc2Br)nn1S(=O)(=O)c1ccccc1`: “inactive”.
As for `CC(=O)Nc1ccc(S(=O)(=O)N2CCC(C(=O)N[C@@H](Cc3ccccc3)C(=O)O)CC2)cc1`, the B-score result was “inactive”.
For `C/C(=N\NC(=O)Cc1ccc(Br)cc1)c1cccnc1`, the B-score entry is “inactive”.
Regarding `Cc1ccc2cc3cc(C(=O)N4CCCCCC4)oc3nc2c1`, the B-score entry is “inactive”.
To `O=S(=O)(c1ccc2ccccc2c1)N1CCN(S(=O)(=O)N2CCOCC2)CC1` belongs -11.5 (active); to `CC(CCc1ccccc1)NC(=O)c1cnc(Cl)c(Cl)c1` (stereo unspecified), “inactive”.
To `CCOC(=O)c1nn(-c2cccc(C)c2)cc1C(=O)c1ccccc1` belongs “inactive”.
To `O=[N+]([O-])c1cc(S(=O)(=O)CCCN2CCOCC2)ccc1F` belongs -6.04 (active); to `C=CC[n+]1c(-c2ccc(C)cc2)csc1NNC(=O)Nc1ccccc1`, “inactive”; to `COc1ccc(NC(=S)Nc2ccc(S(N)(=O)=O)cc2)c(C)c1`, “inactive”.
